Records with an inconclusive call do not appear. Active and inactive are the calls of the source. Unless noted, the call rests on the fitted dose curve; in most records, active means well fitted curve in the direction sought with a large enough effect in the repeat runs; inconclusive means weak or mixed curves; inactive means no such curve, though single readings can be large; an effect the other way counts as inactive or inconclusive.
Legend:
[1] = qHTS assay to identify small molecule antagonists of the thyroid receptor (TR) signaling pathway - cell viability counter screen (AID 743064); further: nearly all actives have a fitted effect of over 50% in size
In short: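 Counter screen for cytotoxicity: compound plus T3 (1 nM final) on GH3.TRE-Luc cells, 23.5 h at 37 °C, then fluorescence viability readout with CellTiter-Fluor.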

[2] = qHTS assay to identify small molecule antagonists of the thyroid receptor (TR) signaling pathway (AID 743065); further: series mostly up to about 70 µM; nearly all actives have a fitted effect of over 55% in size
In short: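 GH3.TRE-Luc rat pituitary cells carrying two TR response elements driving luciferase were plated for 4 h, given compound plus 1 nM T3 (final), and incubated 23.5 h at 37 C. ONE-Glo luminescence measured reporter inhibition; CellTiter-Fluor fluorescence tracked cytotoxicity.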

[3] = test system: thyroid hormone receptor (rat, GH3 cells); assay: qHTS assay to identify small molecule agonists of the thyroid receptor (TR) signaling pathway (AID 743066; calls by dose curve)
[4] = molecular target: Estrogen receptor (Homo sapiens) (UniProt P03372); assay: qHTS assay to identify small molecule antagonists of the estrogen receptor alpha (ER-alpha) signaling pathway (AID 743069; active means well fitted curve in the direction sought with a large enough effect in the signal ratio in the repeat runs, not every such curve was filed as active; the % refers to the signal ratio)
In short: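 Screening used a UAS-driven beta-lactamase reporter integrated into HEK293 cells expressing ER-alpha, stimulated with 17beta-estradiol alongside test compounds over 18 hr at 37C; signal came from LiveBLAzer B/G FRET fluorescence.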

[5] = qHTS assay to identify small molecule antagonists of the estrogen receptor alpha (ER-alpha) signaling pathway - cell viability counter screen (AID 743074; calls by dose curve; further: nearly all actives have a fitted effect of over 45% in size)
[6] = molecular target: Estrogen receptor (Homo sapiens) (UniProt P03372); assay: qHTS assay to identify small molecule agonists of the estrogen receptor alpha (ER-alpha) signaling pathway (AID 743075; calls by dose curve)
[7] = molecular target: Estrogen receptor (Homo sapiens) (UniProt P03372); assay: qHTS assay to identify small molecule agonists of the estrogen receptor alpha (ER-alpha) signaling pathway using the BG1 cell line (AID 743079); further: nearly all actives have a fitted effect of over 20% in size; further: potency means the concentration at half of the fitted maximal effect
[8] = qHTS assay to identify small molecule antagonists of the estrogen receptor alpha (ER-alpha) signaling pathway using the BG1 cell line (AID 743080; calls by dose curve;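 further: BG1 cells stimulated with 17beta-estradiol alongside compound; series mostly up to about 70 µM; nearly all actives have a fitted effect of over 25% in size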)
In short: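 Readout is ONE-Glo luminescence, taken 30 min at room temperature after reagent addition, preceded by a CellTiter-Fluor viability read; BG1-Luc-4E2 cells had received compound and 17beta-estradiol for 21.5 h at 37 C.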

[9] = qHTS assay to identify small molecule antagonists of the estrogen receptor alpha (ER-alpha) signaling pathway using the BG1 cell line - cell viability counter screen (AID 743081);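 further: compound given together with 17beta-estradiol as the ER stimulus; series mostly up to about 70 µM; nearly all actives have a fitted effect of over 45% in size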
Aromatase (Homo sapiens) = Aromatase (Homo sapiens) (UniProt P11511); assay: qHTS assay to identify aromatase inhibitors (AID 743083); further: series mostly up to about 70 µM; nearly all actives have a fitted effect of over 55% in size
[10] = qHTS assay to identify aromatase inhibitors - cell viability counter screen (AID 743084);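 further: cells stimulated with testosterone during compound exposure; nearly all actives have a fitted effect of over 55% in size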
[11] = molecular target: Aryl hydrocarbon receptor (Homo sapiens) (UniProt P35869); assay: qHTS assay to identify small molecule that activate the aryl hydrocarbon receptor (AhR) signaling pathway (AID 743085);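 further: HG2L7.5c1 human HepG2 liver cells with stably integrated DRE-driven firefly reporter; series mostly up to about 70 µM; nearly all actives have a fitted effect of over 15% in size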
In short: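 Measured in HG2L7.5c1 cells: CellTiter-Fluor signal (30 min incubation, 37C) for viability, then luciferase luminescence (30 min, room temperature). Compound contact time was 24 h at 37C, following a 5 h pre-incubation.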

[12] = qHTS assay to identify small molecule that activate the aryl hydrocarbon receptor (AhR) signaling pathway - cell viability counter screen (AID 743086);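 further: HepG2 liver cells carrying the AhR DRE luciferase reporter; series mostly up to about 70 µM; nearly all actives have a fitted effect of over 45% in size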
In short: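 HepG2-AhR-luc (HG2L7.5c1) cells, 4000/well, were preincubated 5 h at 37C, exposed to compound in qHTS format for 24 hr at 37C, then given CellTiter-Fluor for 30 min; viability was read as fluorescence in the reporter wells.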

[13] = molecular target: Peroxisome proliferator-activated receptor gamma (Homo sapiens) (UniProt P37231); assay: qHTS assay to identify small molecule agonists of the peroxisome proliferator-activated receptor gamma (PPARg) signaling pathway (AID 743094; active means well fitted activation curve with a large enough effect in the signal ratio in the repeat runs, not every such curve was filed as active; the % refers to the signal ratio)
In short: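 Agonist activity was taken from a beta-lactamase reporter (FRET substrate, 1 h at room temperature) in HEK293H cells carrying a PPARg UAS-bla construct. Compounds in DMSO were incubated 17 h at 37C after a 5 h cell pre-incubation.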

[14] = molecular target: Peroxisome proliferator-activated receptor gamma (Homo sapiens) (UniProt P37231); assay: qHTS assay to identify small molecule antagonists of the peroxisome proliferator-activated receptor gamma (PPARg) signaling pathway (AID 743191; calls by dose curve; further: series mostly up to about 63 µM; nearly all actives have a fitted effect of over 30% in size)
In short: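 GeneBLAzer PPARg UAS-bla HEK293H cells carrying a UAS-driven beta-lactamase reporter were plated at 3000 cells/well, preincubated 5 h at 37C, then given compound for 17 h at 37C; LiveBLAzer B/G FRET substrate was read after 1 h at room temperature.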

[15] = qHTS assay for small molecule agonists of the antioxidant response element (ARE) signaling pathway (AID 743202; active means well fitted activation curve with a large enough effect in the signal ratio in the repeat runs, not every such curve was filed as active; the % refers to the signal ratio)
In short: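 Steps: seed ARE-bla HepG2 cells (2,000/well); incubate 5 h at 37 C; add compounds by pin tool; incubate 16 h at 37 C; add FRET substrate; read fluorescence after 2 h at RT.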

[16] = qHTS assay for small molecule agonists of the antioxidant response element (ARE) signaling pathway - cell viability counter screen (AID 743203; calls by dose curve; further: nearly all actives have a fitted effect of over 55% in size)
In short: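 Viability counter screen: CellTiter-Glo luminescence, read after 30 min at room temperature, in ARE-bla HepG2 wells. Compound exposure lasted 16 h at 37C/5% CO2, following a 5 h pre-incubation of the cells after plating.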

[17] = qHTS assay for small molecule activators of the heat shock response signaling pathway - cell viability counter screen (AID 743209); further: nearly all actives have a fitted effect of over 50% in size
In short: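 Cytotoxicity counter screen run in the same wells as the heat-shock bla reporter assay: HeLa HSE-bla cells, 5 h compound exposure at 37 C, viability read by CellTiter-Glo luminescence.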

[18] = qHTS assay for small molecule activators of the heat shock response signaling pathway (AID 743210; active means well fitted activation curve with a large enough effect in the signal ratio in the repeat runs, with a control signal flat, not every such curve was filed as active; the % refers to the signal ratio;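 further: HeLa cells with beta-lactamase reporter driven by heat shock elements; series mostly up to about 63 µM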)
In short: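 Activation of heat shock element-controlled beta-lactamase expression is measured in HeLa cells by LiveBLAzer FRET fluorescence, with compound exposure lasting 5 h at 37 C and substrate loading 2.5 h at room temperature.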

[19] = qHTS assay to identify small molecule antagonists of the peroxisome proliferator-activated receptor gamma (PPARg) signaling pathway - cell viability counter screen (AID 743194); further: nearly all actives have a fitted effect of over 55% in size
In short: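 PPARg-UAS-bla HEK293H cells were plated, rested 5 h at 37 C, then treated with compounds plus rosiglitazone (50 nM final) for 17 h at 37 C; viability was then read by CellTiter-Glo luminescence after 30 min at room temperature.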

Measured: Potency

Sequence of Aryl hydrocarbon receptor (Homo sapiens) (P35869 whole entry, looked up): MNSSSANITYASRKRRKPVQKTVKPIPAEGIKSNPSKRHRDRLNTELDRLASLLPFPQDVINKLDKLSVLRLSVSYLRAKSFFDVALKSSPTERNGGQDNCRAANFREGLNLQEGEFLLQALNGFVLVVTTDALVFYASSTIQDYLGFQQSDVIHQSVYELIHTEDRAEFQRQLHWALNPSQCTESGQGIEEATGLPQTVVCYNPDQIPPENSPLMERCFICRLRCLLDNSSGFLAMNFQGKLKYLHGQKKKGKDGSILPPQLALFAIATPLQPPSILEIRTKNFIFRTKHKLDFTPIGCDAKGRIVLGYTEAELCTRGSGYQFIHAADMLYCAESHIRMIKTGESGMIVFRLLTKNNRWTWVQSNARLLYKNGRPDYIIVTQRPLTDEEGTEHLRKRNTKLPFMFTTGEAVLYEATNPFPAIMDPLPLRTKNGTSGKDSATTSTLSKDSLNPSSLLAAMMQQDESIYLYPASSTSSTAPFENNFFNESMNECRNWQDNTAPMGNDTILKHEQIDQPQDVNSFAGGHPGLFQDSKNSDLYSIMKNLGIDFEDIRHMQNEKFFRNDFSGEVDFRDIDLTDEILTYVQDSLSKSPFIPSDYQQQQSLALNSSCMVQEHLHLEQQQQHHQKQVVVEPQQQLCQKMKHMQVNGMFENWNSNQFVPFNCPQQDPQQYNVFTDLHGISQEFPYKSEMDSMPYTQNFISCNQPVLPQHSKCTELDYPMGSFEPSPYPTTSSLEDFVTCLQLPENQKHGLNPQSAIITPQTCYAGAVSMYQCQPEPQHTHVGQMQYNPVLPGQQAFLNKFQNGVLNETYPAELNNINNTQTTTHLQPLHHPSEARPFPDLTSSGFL
Sequence of Peroxisome proliferator-activated receptor gamma (Homo sapiens) (P37231 whole entry, looked up): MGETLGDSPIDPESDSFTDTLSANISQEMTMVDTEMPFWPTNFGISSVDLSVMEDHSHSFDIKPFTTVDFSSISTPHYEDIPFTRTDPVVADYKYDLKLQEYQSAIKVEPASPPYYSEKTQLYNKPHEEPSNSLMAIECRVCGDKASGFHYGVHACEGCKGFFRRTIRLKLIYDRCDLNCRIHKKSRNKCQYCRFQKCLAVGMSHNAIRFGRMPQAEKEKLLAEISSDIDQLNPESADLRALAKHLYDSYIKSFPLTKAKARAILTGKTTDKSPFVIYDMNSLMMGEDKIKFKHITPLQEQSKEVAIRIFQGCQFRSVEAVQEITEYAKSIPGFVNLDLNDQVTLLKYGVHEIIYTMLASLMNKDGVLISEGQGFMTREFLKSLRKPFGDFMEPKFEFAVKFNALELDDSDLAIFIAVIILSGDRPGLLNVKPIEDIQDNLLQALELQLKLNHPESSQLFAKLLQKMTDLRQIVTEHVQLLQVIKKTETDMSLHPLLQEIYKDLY
Sequence of Aromatase (Homo sapiens) (P11511 whole entry, looked up): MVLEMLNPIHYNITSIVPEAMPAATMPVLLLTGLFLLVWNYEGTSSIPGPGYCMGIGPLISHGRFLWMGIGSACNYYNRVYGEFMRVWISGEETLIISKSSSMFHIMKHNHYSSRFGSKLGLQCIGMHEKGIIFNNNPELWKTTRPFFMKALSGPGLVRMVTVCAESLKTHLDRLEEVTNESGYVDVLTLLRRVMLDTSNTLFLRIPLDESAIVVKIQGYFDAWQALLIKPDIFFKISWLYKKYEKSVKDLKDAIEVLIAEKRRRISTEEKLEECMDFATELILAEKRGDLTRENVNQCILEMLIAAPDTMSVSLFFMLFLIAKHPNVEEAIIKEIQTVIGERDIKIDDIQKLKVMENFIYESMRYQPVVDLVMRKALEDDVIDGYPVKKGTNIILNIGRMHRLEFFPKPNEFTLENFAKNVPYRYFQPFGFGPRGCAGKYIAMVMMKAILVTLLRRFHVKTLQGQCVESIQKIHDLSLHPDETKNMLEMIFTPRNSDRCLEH
Sequence of Estrogen receptor (Homo sapiens) (P03372 whole entry, looked up): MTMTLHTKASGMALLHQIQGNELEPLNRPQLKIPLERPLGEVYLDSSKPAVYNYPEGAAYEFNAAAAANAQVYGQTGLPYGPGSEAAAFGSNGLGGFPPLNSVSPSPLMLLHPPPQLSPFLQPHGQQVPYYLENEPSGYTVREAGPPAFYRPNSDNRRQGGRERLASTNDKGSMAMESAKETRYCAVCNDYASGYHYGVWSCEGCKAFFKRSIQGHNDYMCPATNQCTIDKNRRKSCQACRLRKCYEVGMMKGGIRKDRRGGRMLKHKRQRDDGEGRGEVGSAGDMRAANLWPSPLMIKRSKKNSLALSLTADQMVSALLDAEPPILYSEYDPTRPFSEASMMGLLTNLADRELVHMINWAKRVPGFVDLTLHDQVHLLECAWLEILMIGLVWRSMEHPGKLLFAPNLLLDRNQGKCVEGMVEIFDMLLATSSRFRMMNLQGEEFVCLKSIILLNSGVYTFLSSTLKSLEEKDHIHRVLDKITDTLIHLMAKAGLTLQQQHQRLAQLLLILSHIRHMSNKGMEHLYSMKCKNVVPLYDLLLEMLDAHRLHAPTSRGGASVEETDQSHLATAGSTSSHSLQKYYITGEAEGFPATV

CCCCCCCCCCCCCCCCCCO
inactive: [1] | [2] | [3] | [4] | [5] | [6] | [7] | [8] | [9] | Aromatase (Homo sapiens) | [10] | [11] | [12] | [13] | [14] | [15] | [16] | [17] | [18]

Cc1ccc(-c2ncc(Cl)cc2-c2ccc(S(C)(=O)=O)cc2)cn1
inactive: [1] | [2] | [3] | [4] | [5] | [6] | [7] | [8] | [9] | Aromatase (Homo sapiens) | [10] | [11] | [12] | [13] | [14] | [19] | [15] | [16] | [17] | [18]

CN1[C@@H]2CC[C@H]1CC(OC(=O)C(O)c1ccccc1)C2 (stereo partly drawn)
inactive: [1] | [2] | [3] | [4] | [5] | [6] | [7] | [8] | [9] | Aromatase (Homo sapiens) | [10] | [11] | [12] | [13] | [14] | [19] | [15] | [16] | [17] | [18]

O=[N+]([O-])c1ccc(/C=N\O)o1
inactive: [1] | [2] | [3] | [4] | [5] | [6] | [7] | [8] | [9] | Aromatase (Homo sapiens) | [10] | [11] | [12] | [13] | [14] | [16] | [17]

c1ccc(Cc2ccccc2)cc1
inactive: [1] | [2] | [3] | [4] | [5] | [6] | [7] | [8] | [9] | Aromatase (Homo sapiens) | [10] | [11] | [12] | [13] | [14] | [19] | [15] | [16] | [17] | [18]

CCN1C=CN(C)C1C (stereo not drawn)
inactive: [1] | [2] | [3] | [4] | [5] | [6] | [7] | [8] | [9] | Aromatase (Homo sapiens) | [10] | [11] | [12] | [13] | [19] | [15] | [16] | [17] | [18]

CC(C)(N)C#N
inactive: [1] | [2] | [3] | [4] | [5] | [6] | [7] | [8] | [9] | Aromatase (Homo sapiens) | [10] | [11] | [12] | [13] | [14] | [19] | [15] | [16] | [17] | [18]

CCCCCC(=O)OCCc1ccccc1
inactive: [1] | [2] | [3] | [4] | [5] | [6] | [7] | [8] | [9] | Aromatase (Homo sapiens) | [10] | [11] | [12] | [13] | [14] | [19] | [16] | [17] | [18]

CCC1C(=O)OCC1Cc1cncn1C (stereo not drawn)
inactive: [1] | [2] | [3] | [4] | [5] | [6] | [7] | [8] | [9] | Aromatase (Homo sapiens) | [10] | [11] | [12] | [13] | [14] | [19] | [15] | [16] | [17] | [18]

C1CCC2(CCCCO2)OC1
inactive: [1] | [2] | [3] | [4] | [5] | [6] | [7] | [8] | [9] | Aromatase (Homo sapiens) | [10] | [11] | [12] | [13] | [14] | [19] | [15] | [16] | [17] | [18]

C=C[Si](OC(C)=O)(OC(C)=O)OC(C)=O
inactive: [1] | [2] | [3] | [4] | [5] | [6] | [7] | [8] | [9] | Aromatase (Homo sapiens) | [10] | [11] | [12] | [13] | [14] | [16] | [17]

C=CCOCC(O)CO (stereo not drawn)
inactive: [1] | [2] | [3] | [4] | [5] | [6] | [7] | [8] | [9] | Aromatase (Homo sapiens) | [10] | [11] | [12] | [13] | [14] | [19] | [15] | [16] | [17] | [18]

CCN[C@H]1C[C@H](C)S(=O)(=O)c2sc(S(N)(=O)=O)cc21
inactive: [1] | [2] | [3] | [4] | [5] | [6] | [7] | [8] | [9] | Aromatase (Homo sapiens) | [10] | [11] | [12] | [13] | [14] | [19] | [16] | [17] | [18]

Cc1ccc(C(=O)c2ccccc2)cc1
inactive: [1] | [2] | [3] | [4] | [5] | [6] | [8] | [9] | Aromatase (Homo sapiens) | [10] | [11] | [12] | [13] | [19] | [16] | [17] | [18]
active: [7] 21.7 µM

Reference: PubChem BioAssay (Tox21)
